# Test results as given in PubChem BioAssay (NCATS).
# Where “and” joins values, the source holds several entries; their conditions need not be identical. Identical values can stand only once. Inconclusive results are not listed. Calls of active or inactive are those of the source. The call rests on the fitted dose curve; in most records, active means well fitted inhibition curve with a large enough effect; inconclusive means small, poorly fitted or top-dose-only effect; inactive means no such curve, though single readings can be large or run the other way.
# Molecular target: Cytochrome P450 2C19 (Homo sapiens) (UniProt P33261)
# Experiment: qHTS Assay for Inhibitors and Substrates of Cytochrome P450 2C19 (AID 899); further: nearly all actives have a fitted effect of over 60% in size
# Settings: recombinant CYP2C19, luciferin-H EGE luminescence; series mostly up to 57.1 µM; activity, negative = inhibition: at the top concentration
# Protocol: NIH Molecular Libraries Screening Centers Network [MLSCN]
# NIH Chemical Genomics Center [NCGC]
# The P450 gene superfamily is involved in the metabolism and clearance of xenobiotics. This assay used human CYP2C19 to measure the hydroxylation of ethylene glycol ester of 6' deoxyluciferin (Luciferin-H EGE; […]) to luciferin. The luciferin is then measured by luminescence after the addition of a luciferase detection reagent. Luciferin-H EGE concentration in the assay was equal to its KM for CYP2C19. Inhibitors and some substrates limit the production of luciferin, and decrease measured luminescence.
# NCGC Assay Protocol Summary:
# Two uL of enzyme and substrate mix (final concentrations: 5nM CYP2C19, 10uM Luciferin-H EGE, 50mM KPO4) were dispensed into a white, solid bottom 1536-well microtiter plate. 23nL of compound was transferred by a pin tool. The plate was incubated at 37C for 10 min. Two uL of an NADPH regeneration solution (Promega supplied reagent) was dispensed and the reaction was allowed to continue for 60 min at 37C. Then the reaction was stopped by reconstituted luciferin detection buffer. After another 20 min of incubation the plate was read on the ViewLux (Perkin Elmer) at 60 sec exposure and 2x2 binning. This protocol was carried out with Promega-Glo reagents and further information can be found at http://www.promega.com/tbs/tb325/tb325.pdf. Data were normalized to the to AC100 inhibition (57uM ketoconazole).
# Keywords: P450, CYP2C19, Luciferase, MLSMR, MLSCN, NIH Roadmap, qHTS, NCGC
# On the % scale 0 is the no-effect control and ±100 the full control effect; potency means the concentration at half of the fitted maximal effect.
# Chain of Cytochrome P450 2C19 (Homo sapiens) (P33261 whole entry, looked up): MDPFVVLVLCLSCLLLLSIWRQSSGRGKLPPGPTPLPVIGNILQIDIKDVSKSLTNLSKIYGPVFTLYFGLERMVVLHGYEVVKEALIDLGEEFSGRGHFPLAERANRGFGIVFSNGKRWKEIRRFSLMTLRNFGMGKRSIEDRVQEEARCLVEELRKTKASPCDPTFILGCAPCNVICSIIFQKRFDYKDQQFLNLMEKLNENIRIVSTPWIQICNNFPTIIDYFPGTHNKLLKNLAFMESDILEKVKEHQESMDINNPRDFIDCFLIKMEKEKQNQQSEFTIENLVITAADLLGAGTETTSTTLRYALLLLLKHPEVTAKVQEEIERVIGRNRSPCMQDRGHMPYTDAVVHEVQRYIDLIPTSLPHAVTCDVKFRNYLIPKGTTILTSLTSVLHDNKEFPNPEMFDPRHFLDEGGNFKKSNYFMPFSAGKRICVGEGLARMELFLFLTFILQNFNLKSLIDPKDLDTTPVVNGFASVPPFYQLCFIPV
SMILES,Potency,"activity, negative = inhibition"
CCCn1c(C)c(C(=O)c2ccc3ccccc3c2)c2ccccc21,7.94 µM (active),
O=[N+]([O-])c1cc(O)c(O)c([N+](=O)[O-])c1,,-2.32% (inactive)
c1ccc2c(c1)[I+]c1ccccc1-2,501 nM (active) and 63.1 nM (active),
CC(C)(C)c1cc(O)ccc1O,,-31.1% [at 11.4 µM] (inactive)
CCS(=O)(=O)Nc1cccc(C(=C2CCCCC2)c2cnc[nH]2)c1,0.0079 µM (active),
CCC1(C)CC(=O)NC(=O)C1,,45.9% [at 25.6 µM] (inactive)
O=[N+]([O-])c1ccc2nc(N3CCNCC3)ccc2c1,,62.8% (inactive)
Cc1[nH]c2ccc(O)cc2c1CCN,7.94 µM (active),
Nc1ccc(CCN2CCN(c3cccc(C(F)(F)F)c3)CC2)cc1,7.94 µM (active),
O=P(O)(O)C(Cl)(Cl)P(=O)(O)O,,76.3% (inactive)
O=c1ccc2[nH]cc(C3=CCNCC3)c2[nH]1,0.126 µM (active),
Cc1c2ccncc2c(C)c2c1[nH]c1ccccc12,6.31 µM (active) and 3.16 µM (active),
O=S1(=O)N(CCN2CC=C(c3c[nH]c4cc(F)ccc34)CC2)c2cccc3c2N1CCC3,6.31 µM (active),
O=C1C=CC(=O)C=C1,,9.22% (inactive)
CN(N=O)c1ccc(O)c(O)c1,,-19.2% (inactive)
O=c1c2ccccc2[se]n1-c1ccccc1,1.58 µM (active) and 126 nM (active),
